This is part of a sample that, as a whole, favours compounds with a hit. Of some 79,000 tested, about 15% had one in any assay. A number with no mark means an inactive call. Calls of active or inactive are those of the source. Rule as the data show it: active = growth inhibition above about 70%; inactive = the rest.
Assays:
[1] = NCI Yeast Anticancer Drug Screen. Data for the rad52 strain (AID 147);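 also: 0% = growth of vehicle-treated control cultures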; conditions: S. cerevisiae rad52 mutant growth inhibition, active compounds read high
Procedure, shortened: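 Screen used a yeast mutant impaired in DNA repair. After compound exposure, growth was measured. Values reflect inhibition compared with vehicle-treated cells.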

[2] = NCI Yeast Anticancer Drug Screen. Data for the wt1 strain (AID 149);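 also: 0% = growth of vehicle-treated wt1 cultures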; conditions: S. cerevisiae wt1 strain (SPY 50644) growth inhibition, active compounds read high
Procedure, shortened: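 Each compound is tested on wt1 yeast and the loss of growth versus vehicle gives the inhibition value.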

[3] = NCI Yeast Anticancer Drug Screen. Data for the rad50EPP+ strain (AID 151);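 also: 0% = growth of vehicle-treated control cultures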; conditions: S. cerevisiae rad50 mutant strain, active compounds read high
Procedure, shortened: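 Exposing the rad50EPP+ strain to each compound, growth was compared with vehicle-only cultures to give inhibition.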

[4] = NCI Yeast Anticancer Drug Screen. Data for the mgt1 strain (AID 153); conditions: S. cerevisiae mgt1 mutant growth inhibition, active compounds read high
Procedure, shortened: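 Genetically defined yeast (mgt1) treated with compound; inhibition of growth expressed against vehicle-treated controls.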

[5] = NCI Yeast Anticancer Drug Screen. Data for the rad50 strain (AID 155);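 also: 0% = growth of vehicle-only cultures of the same strain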; conditions: S. cerevisiae rad50 strain growth inhibition, active compounds read high
Procedure, shortened: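 Vehicle-treated cultures provide the reference for the growth inhibition reported for compound-exposed, repair-deficient yeast.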

[6] = NCI Yeast Anticancer Drug Screen. Data for the mec2-1 strain (AID 157); conditions: S. cerevisiae mec2-1 strain, active compounds read high
Procedure, shortened: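 Readout is yeast growth inhibition, normalised to vehicle-treated controls, in the mec2-1 strain exposed to compound.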

[7] = NCI Yeast Anticancer Drug Screen. Data for the rad14 strain (AID 159);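 also: 0% = growth of vehicle-treated control cultures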; conditions: S. cerevisiae rad14 strain growth inhibition, active compounds read high
Procedure, shortened: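 Inhibition of growth is reported for a repair-deficient yeast mutant following compound treatment, calculated relative to cultures that received vehicle.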

[8] = NCI Yeast Anticancer Drug Screen. Data for the sgs1 mgt1 strain (AID 161);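 also: 0% = growth of cultures given vehicle only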; conditions: S. cerevisiae sgs1 mgt1 strain, active compounds read high
Procedure, shortened: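 This yeast growth screen uses a strain with defined DNA-repair lesions; compound-treated growth is compared with vehicle-treated growth.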

[9] = NCI Yeast Anticancer Drug Screen. Data for the CLN2oe strain (AID 163);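 also: 0% = growth of vehicle-only control cultures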; conditions: S. cerevisiae CLN2oe strain, active compounds read high
Procedure, shortened: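 Values reflect how much compound exposure reduced yeast growth, referenced to vehicle-exposed cells. Assay organism is a strain with a defined genetic change affecting cell-cycle control.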

[10] = NCI Yeast Anticancer Drug Screen. Data for the cln2 rad14 strain (AID 165);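 also: 0% = growth equal to vehicle treated cultures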; conditions: S. cerevisiae cln2 rad14 strain, active compounds read high
Procedure, shortened: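 Relative to vehicle controls, growth inhibition of compound-treated cln2 rad14 yeast was recorded.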

[11] = NCI Yeast Anticancer Drug Screen. Data for the bub3 strain (AID 167); conditions: S. cerevisiae bub3 mutant strain, active compounds read high
Procedure, shortened: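 Mutant yeast screening strain plus compound; vehicle-treated cultures serve as the 0% inhibition reference.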

[12] = NCI Yeast Anticancer Drug Screen. Data for the wt2 strain (AID 169); conditions: S. cerevisiae wt2 strain growth inhibition, active compounds read high
Procedure, shortened: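 Values express reduction in yeast growth under compound treatment, referenced to vehicle-treated cells.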

[13] = NCI Yeast Anticancer Drug Screen. Data for the mlh1 strain (AID 171);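 also: 0% = growth of vehicle-treated control cultures of the same strain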; conditions: S. cerevisiae mlh1 strain growth inhibition, active compounds read high
Procedure, shortened: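 Steps: expose the defined-mutant yeast strain to compound; expose a parallel culture to vehicle; measure growth; express compound effect as inhibition relative to the vehicle culture.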

[14] = NCI Yeast Anticancer Drug Screen. Data for the sgs1 strain (AID 173);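 also: 0% = growth of vehicle-only control cultures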; conditions: S. cerevisiae sgs1 mutant, active compounds read high
Procedure, shortened: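 Treat defined-mutant yeast with compound; measure growth; calculate inhibition relative to vehicle-treated cells.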

[15] = NCI Yeast Anticancer Drug Screen. Data for the mlh1 rad18 strain (AID 175); conditions: S. cerevisiae mlh1 rad18 strain growth inhibition, active compounds read high
Procedure, shortened: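 Test agents were incubated with a yeast strain of defined genotype (DNA damage repair defect). Inhibition of growth was derived by comparison with vehicle-exposed cultures.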

[16] = NCI Yeast Anticancer Drug Screen. Data for the rad18 strain (AID 177); conditions: S. cerevisiae rad18 mutant growth inhibition, active compounds read high
Procedure, shortened: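 A genetically defined yeast mutant impaired in DNA damage repair was treated with test compounds, then its growth was measured against cultures receiving vehicle alone.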

[17] = at 5.0 µM (retest, dose inferred, filed as 0.5)
[18] = at 50.0 µM (retest, dose inferred, filed as 5.0)

## Nc1ccn(C2OC(CO)C3[O][Sn]([c]4ccccc4)([c]4ccccc4)[O]C32)c(=O)n1 (stereo unspecified)
[1]; at 1.2 µM
  growth inhibition: 3%
[1]; at 3.7 µM
  growth inhibition: 3%
[1]; at 11.0 µM
  growth inhibition: 21%
[1]; at 33.0 µM
  growth inhibition: 46%
[1]; at 100.0 µM
  growth inhibition: 84% (active)
[2]; at 1.2 µM
  growth inhibition: -1%
[2]; at 3.7 µM
  growth inhibition: -1%
[2]; at 11.0 µM
  growth inhibition: 1%
[2]; at 33.0 µM
  growth inhibition: 9%
[2]; at 100.0 µM
  growth inhibition: 53%
[3]; at 1.2 µM
  growth inhibition: 1%
[3]; at 3.7 µM
  growth inhibition: -5%
[3]; at 11.0 µM
  growth inhibition: -1%
[3]; at 33.0 µM
  growth inhibition: 6%
[3]; at 100.0 µM
  growth inhibition: 13%
[4]; at 1.2 µM
  growth inhibition: 7%
[4]; at 3.7 µM
  growth inhibition: 3%
[4]; at 11.0 µM
  growth inhibition: -3%
[4]; at 33.0 µM
  growth inhibition: 30%
[4]; at 100.0 µM
  growth inhibition: 85% (active)
[5]; at 1.2 µM
  growth inhibition: 4%
[5]; at 3.7 µM
  growth inhibition: -1%
[5]; [17]
  growth inhibition: -5%
[5]; at 11.0 µM
  growth inhibition: 26%
[5]; at 33.0 µM
  growth inhibition: 61%
[5]; [18]
  growth inhibition: 51%
[5]; at 50.0 µM
  growth inhibition: 95.4% (active)
[5]; at 100.0 µM
  growth inhibition: 84% (active)
[6]; at 1.2 µM
  growth inhibition: 0%
[6]; at 3.7 µM
  growth inhibition: 3%
[6]; [17]
  growth inhibition: -6%
[6]; at 11.0 µM
  growth inhibition: 4%
[6]; at 33.0 µM
  growth inhibition: 17%
[6]; [18]
  growth inhibition: 34%
[6]; at 50.0 µM
  growth inhibition: 95.5% (active)
[6]; at 100.0 µM
  growth inhibition: 52%
[7]; at 1.2 µM
  growth inhibition: 1%
[7]; at 3.7 µM
  growth inhibition: 1%
[7]; at 11.0 µM
  growth inhibition: 3%
[7]; at 33.0 µM
  growth inhibition: 22%
[7]; at 100.0 µM
  growth inhibition: 78% (active)
[8]; [17]
  growth inhibition: -12%
[8]; [18]
  growth inhibition: 65%
[8]; at 50.0 µM
  growth inhibition: 86.2% (active)
[9]; at 1.2 µM
  growth inhibition: 1%
[9]; at 3.7 µM
  growth inhibition: -1%
[9]; at 11.0 µM
  growth inhibition: 9%
[9]; at 33.0 µM
  growth inhibition: 11%
[9]; at 100.0 µM
  growth inhibition: 60%
[10]; [17]
  growth inhibition: -26%
[10]; [18]
  growth inhibition: -9%
[10]; at 50.0 µM
  growth inhibition: 92.1% (active)
[11]; at 1.2 µM
  growth inhibition: 1%
[11]; at 3.7 µM
  growth inhibition: 1%
[11]; [17]
  growth inhibition: -18%
[11]; at 11.0 µM
  growth inhibition: 3%
[11]; at 33.0 µM
  growth inhibition: 19%
[11]; [18]
  growth inhibition: 41%
[11]; at 50.0 µM
  growth inhibition: 95.9% (active)
[11]; at 100.0 µM
  growth inhibition: 75% (active)
[12]; at 1.2 µM
  growth inhibition: 0%
[12]; at 3.7 µM
  growth inhibition: 0%
[12]; at 11.0 µM
  growth inhibition: 5%
[12]; at 33.0 µM
  growth inhibition: 31%
[12]; at 100.0 µM
  growth inhibition: 79% (active)
[13]; at 1.2 µM
  growth inhibition: -1%
[13]; at 3.7 µM
  growth inhibition: 0%
[13]; at 11.0 µM
  growth inhibition: 6%
[13]; at 33.0 µM
  growth inhibition: 33%
[13]; at 100.0 µM
  growth inhibition: 70% (active)
[14]; at 1.2 µM
  growth inhibition: 0%
[14]; at 3.7 µM
  growth inhibition: 0%
[14]; at 11.0 µM
  growth inhibition: 9%
[14]; at 33.0 µM
  growth inhibition: 44%
[14]; at 100.0 µM
  growth inhibition: 89% (active)
[15]; [17]
  growth inhibition: -22%
[15]; [18]
  growth inhibition: 87% (active)
[15]; at 50.0 µM
  growth inhibition: 95.2% (active)
[16]; at 1.2 µM
  growth inhibition: 3%
[16]; at 3.7 µM
  growth inhibition: 8%
[16]; at 11.0 µM
  growth inhibition: 27%
[16]; at 33.0 µM
  growth inhibition: 67%
[16]; at 100.0 µM
  growth inhibition: 88% (active)

## CC[C@@]1(O)C(=O)OCc2c1cc1n(c2=O)Cc2cc3c(CN(C)C)c(O)ccc3nc2-1
[1]; at 1.2 µM
  growth inhibition: 5%
[1]; at 3.7 µM
  growth inhibition: 13%
[1]; at 11.0 µM
  growth inhibition: 41%
[1]; at 33.0 µM
  growth inhibition: 68%
[1]; at 100.0 µM
  growth inhibition: 87% (active)
[2]; at 1.2 µM
  growth inhibition: -1%
[2]; at 3.7 µM
  growth inhibition: -1%
[2]; at 11.0 µM
  growth inhibition: -2%
[2]; at 33.0 µM
  growth inhibition: -2%
[2]; at 100.0 µM
  growth inhibition: -6%
[3]; at 1.2 µM
  growth inhibition: 30%
[3]; at 3.7 µM
  growth inhibition: 29%
[3]; at 11.0 µM
  growth inhibition: 22%
[3]; at 33.0 µM
  growth inhibition: 23%
[3]; at 100.0 µM
  growth inhibition: 30%
[4]; at 1.2 µM
  growth inhibition: 11%
[4]; at 3.7 µM
  growth inhibition: 2%
[4]; at 11.0 µM
  growth inhibition: 3%
[4]; at 33.0 µM
  growth inhibition: 11%
[4]; at 100.0 µM
  growth inhibition: 18%
[5]; at 1.2 µM
  growth inhibition: 6%
[5]; at 3.7 µM
  growth inhibition: 18%
[5]; [17]
  growth inhibition: 21%
[5]; at 11.0 µM
  growth inhibition: 40%
[5]; at 33.0 µM
  growth inhibition: 79% (active)
[5]; [18]
  growth inhibition: 85% (active)
[5]; at 50.0 µM
  growth inhibition: 80.7% (active)
[5]; at 100.0 µM
  growth inhibition: 92% (active)
[6]; at 1.2 µM
  growth inhibition: -2%
[6]; at 3.7 µM
  growth inhibition: -2%
[6]; [17]
  growth inhibition: -3%
[6]; at 11.0 µM
  growth inhibition: -1%
[6]; at 33.0 µM
  growth inhibition: 2%
[6]; [18]
  growth inhibition: -1%
[6]; at 50.0 µM
  growth inhibition: 12.4%
[6]; at 100.0 µM
  growth inhibition: 10%
[7]; at 1.2 µM
  growth inhibition: -1%
[7]; at 3.7 µM
  growth inhibition: -4%
[7]; at 11.0 µM
  growth inhibition: -2%
[7]; at 33.0 µM
  growth inhibition: -6%
[7]; at 100.0 µM
  growth inhibition: -4%
[8]; [17]
  growth inhibition: -3%
[8]; [18]
  growth inhibition: -3%
[8]; at 50.0 µM
  growth inhibition: 4.5%
[9]; at 1.2 µM
  growth inhibition: -2%
[9]; at 3.7 µM
  growth inhibition: -4%
[9]; at 11.0 µM
  growth inhibition: -6%
[9]; at 33.0 µM
  growth inhibition: -13%
[9]; at 100.0 µM
  growth inhibition: -1%
[10]; [17]
  growth inhibition: -3%
[10]; [18]
  growth inhibition: -12%
[10]; at 50.0 µM
  growth inhibition: -5.5%
[11]; at 1.2 µM
  growth inhibition: 0%
[11]; at 3.7 µM
  growth inhibition: -1%
[11]; [17]
  growth inhibition: -3%
[11]; at 11.0 µM
  growth inhibition: -3%
[11]; at 33.0 µM
  growth inhibition: -14%
[11]; [18]
  growth inhibition: -10%
[11]; at 50.0 µM
  growth inhibition: -14.6%
[11]; at 100.0 µM
  growth inhibition: -11%
[12]; at 1.2 µM
  growth inhibition: -1%
[12]; at 3.7 µM
  growth inhibition: 7%
[12]; at 11.0 µM
  growth inhibition: -3%
[12]; at 33.0 µM
  growth inhibition: -2%
[12]; at 100.0 µM
  growth inhibition: -12%
[13]; at 1.2 µM
  growth inhibition: 0%
[13]; at 3.7 µM
  growth inhibition: -4%
[13]; at 11.0 µM
  growth inhibition: -3%
[13]; at 33.0 µM
  growth inhibition: 0%
[13]; at 100.0 µM
  growth inhibition: 0%
[14]; at 1.2 µM
  growth inhibition: -3%
[14]; at 3.7 µM
  growth inhibition: 0%
[14]; at 11.0 µM
  growth inhibition: 0%
[14]; at 33.0 µM
  growth inhibition: 6%
[14]; at 100.0 µM
  growth inhibition: 5%
[15]; [17]
  growth inhibition: 0%
[15]; [18]
  growth inhibition: 3%
[15]; at 50.0 µM
  growth inhibition: 12.2%
[16]; at 1.2 µM
  growth inhibition: 28%
[16]; at 3.7 µM
  growth inhibition: 23%
[16]; at 11.0 µM
  growth inhibition: 28%
[16]; at 33.0 µM
  growth inhibition: 16%
[16]; at 100.0 µM
  growth inhibition: 9%
